Source: PubChem
The list is not random: actives were taken first. Their share in the collection is about 32%.
CYP2C9 inhib – inhibitors of human CYP2C9 | inhibition, % at 5 µM | P11712 | CYP2C9 Supersomes, luciferin-H conversion, luminescence | actives 20% (n = 96,000);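 active means blocking of liver enzyme CYP2C9 beyond about 50% at 5 µM, limit read from the data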
Target sequence (P11712 whole entry, looked up): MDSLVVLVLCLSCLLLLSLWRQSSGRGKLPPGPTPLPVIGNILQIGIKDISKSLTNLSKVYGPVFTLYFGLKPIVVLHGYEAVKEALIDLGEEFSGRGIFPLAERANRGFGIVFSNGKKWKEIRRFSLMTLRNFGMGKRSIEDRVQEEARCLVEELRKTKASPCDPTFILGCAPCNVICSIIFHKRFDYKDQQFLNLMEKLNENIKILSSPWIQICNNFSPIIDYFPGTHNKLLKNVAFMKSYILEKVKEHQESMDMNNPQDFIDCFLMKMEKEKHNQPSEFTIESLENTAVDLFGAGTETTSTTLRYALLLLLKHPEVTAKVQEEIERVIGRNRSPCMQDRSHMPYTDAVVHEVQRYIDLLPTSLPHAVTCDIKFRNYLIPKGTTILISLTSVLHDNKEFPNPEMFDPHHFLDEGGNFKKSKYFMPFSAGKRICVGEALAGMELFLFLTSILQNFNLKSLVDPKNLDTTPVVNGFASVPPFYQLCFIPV
PostGolgi ctrl – yeast control strain growth, post-Golgi counter-screen; inhibition, % at 10 µM; efflux-deficient yeast background strain, growth absorbance A615, 16 h; actives 5% (n = 98,000); AID 738
PostGolgi yeast – growth inhibition of a yeast mutant, post-Golgi transport screen. post-Golgi transport phenotypic cell assay. inhibition, % at 10 µM. actives 0.9% (n = 98,000). AID 739;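 further: yeast cells grown in 1536-well plates; yeast grown about 18 h at 30C before absorbance read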
CYP2C19 act – cytochrome P450 2C19 (human) activation; activation factor at 5 µM; P33261; 96,000 tested, under 10 active; recombinant CYP2C19, luciferin-H EGE luminescence; hits give high values; 0 = fully inhibited enzyme, 1 = untreated enzyme;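 active means activation factor of at least 2 at 5 µM in the primary screen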;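 further: 0 = wells with 2.5 mM tranylcypromine and 1 = vehicle-only wells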
CYP2C19 inh – inhibitors of human CYP2C19 | P33261 | CYP2C19 Supersomes, luciferin-H EGE luminescence, 30 min | inhibition, % at 5 µM | actives 21% (n = 96,000) | AID 778;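 active means CYP2C19 inhibition above a set limit at 5 µM in the primary screen, cut at about 50% in these data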;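 further: plate controls were negative control wells for no effect and 2.5 mM tranylcypromine positive control for full effect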
CYP2C9 act – CYP2C9 (human) activation; P11712; recombinant CYP2C9, luciferin-H conversion, luminescence; hits give high values; factor 1 = untreated enzyme, 0 = blocked; activation factor at 5 µM; actives 1.4% (n = 96,000); AID 1024;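 active means activation factor of 2 or more for CYP2C9 at a 5 µM dose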;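 further: 0 = sulfaphenazole-blocked wells and 1 = vehicle-only wells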
Numbers without * were called inactive; . = no result given. Unless noted, no stated cut-off is given here; in the data, active means inhibition above about 30%; inactive means the rest.

SMILES	CYP2C9 inhib	PostGolgi ctrl	PostGolgi yeast	CYP2C19 act	CYP2C19 inh	CYP2C9 act
COc1ccc(C(c2sc3nc(C)nn3c2O)N2CCc3ccccc3C2)cc1 (configuration not stated)	26.6	5.2	-11.8	0.5	47.4	0.7
CC(C)(C)OC(=O)N1CCC[C@H]1c1nnc(SCc2ccccc2F)o1	59.6*	11.8	10.2	0.4	60.6*	0.4
COc1ccc(S(=O)(=O)N2CCC(C)CC2)cc1Br	-193.7	16.6	-4.0	0.3	70.9*	2.9*
CCOC(=O)c1c(C)n(C)c2ccc(OCC(N)=O)cc12	33.7	5.0	-2.0	1	4.1	0.7
O=C(NC1CCCCC1)C(c1ccc(Cl)cc1)N(C(=O)c1cnccn1)c1ccc2c(c1)OCO2 (configuration not stated)	1.2	-1.7	-10.1	0.9	14.7	1
Clc1ccccc1-c1nnc2sc(-c3cccs3)nn12	61.1*	15.1	-1.3	0.6	42.2	0.4
COc1ccccc1CNC(=O)C1CCCN(S(=O)(=O)c2cnc[nH]2)C1 (configuration not stated)	90.0*	-3.7	-5.5	0	96.6*	0.1
COc1cc(C(=O)N2CCN(S(=O)(=O)c3ccc(C)cc3)CC2)ccc1OCc1c(C)noc1C	55.5*	3.6	-1.0	0.3	70.1*	0.4
C#CCSc1nnc(-c2sc(-c3ccccc3)nc2C)n1C	40.6	8.7	8.6	0.1	87.4*	0.6
COCCNC(=O)C(OC(=O)c1cc2oc(C)cc2n1C)C(C)C (configuration not stated)	18.1	-1.0	-5.2	0.8	18.3	0.8
Cc1ccc(S(=O)(=O)/C(C#N)=C/c2c(N3CCN(C)CC3)nc3ccccn3c2=O)cc1	80.7*	4.5	4.8	0.8	16.9	0.2
COc1ccc(NC(=O)C2CCCN2c2ccc(OC)c(OC)c2)cc1OC (configuration not stated)	32.3	-8.3	-3.8	0.8	22.2	0.7
O=C1C2CC=CCC2C(=O)N1c1cccc(OS(=O)(=O)c2ccc3ccccc3c2)c1 (configuration not stated)	-63.1	7.8	-0.7	1	2.6	1.6
O=C(NCc1cccnc1)c1cccn2c(=O)c3sccc3nc12	42.9	8.1	1.1	0.2	76.5*	0.6
COC(=O)CSc1nnc2c(C)cc3cc4c(cc3n12)OCCO4	-9.2	.	.	1.1	-6.5	1.1
Cc1nc2c(c(=O)n1CCC1=CCCCC1)c1nc3ccccc3nc1n2/N=C/c1ccco1	70.8*	13.8	-4.7	0.7	34.9	0.3
Cc1c(N=CC=Nc2c(C)n(C)n(-c3ccccc3)c2=O)c(=O)n(-c2ccccc2)n1C	-0.2	.	.	1	-1.0	1
O=C(c1ccc(N2CCNCC2)cc1)c1cccnc1	-12.0	-4.4	-15.7	1	-4.8	1.1
CSC1=N/C(=C\c2ccccc2)C(=O)N1C	14.7	6.4	-3.8	1	2.3	0.9
CCC(C)Sc1nc2ccccc2n1CC(=O)O (configuration not stated)	88.1*	8.2	-3.7	1.2	-15.7	0.1
C(=N\n1cnnc1)/c1cccn1-c1ccccc1	16.2	3.5	-0.6	0.6	37.3	0.8
CCSCc1nnc(SCC(=O)Nc2nc3ccccc3s2)n1C	63.2*	36.0*	7.1	0.8	18.1	0.4
O=C1C(Nc2cccc(O)c2)=C(N2CCCCC2)C(=O)c2ccccc21	61.7*	-9.1	-5.6	0.6	38.7	0.4
Cc1cccc(N2CCN(C(=O)c3cn(C)c(=O)c4c3c3ccccc3n4C)CC2)c1C	70.5*	59.7*	3.3	0.9	8.5	0.3
C=CCN1C(=O)/C(=C2/C(=O)N(CC(=O)O)c3ccccc32)S/C1=N/c1nccs1	13.0	11.2	-4.8	1.1	-10.2	0.9
CCC(=Nc1ccc(Cc2ccncc2)cc1)c1c(O)n(C)c(=O)n(C)c1=O	91.7*	22.9	5.2	0	95.6*	0.1
O=C(Nc1ccc(SC(F)F)cc1)c1cccc2nc3ccccc3nc12	12.3	4.5	0.6	1.1	-9.0	0.9
COc1cc2[nH]c(=S)n(CCCN3CCOCC3)c(=O)c2cc1OC	-17.7	-8.9	37.7*	1	3.9	1.2
COc1cccc(OCCc2c(C)n[nH]c2C)c1	-2.6	0.5	20.9	0.8	19.1	1
COc1ccc(OC)c(N(CC(=O)Nc2cccnc2)S(=O)(=O)c2ccc(C)cc2)c1	94.0*	7.0	-6.0	0	95.1*	0.1
